Sampled rows, rich in hits. Any-hit rate of the full collection: about 8.7%.
JMJD2A Tudor – blocks the human JMJD2A Tudor domain; AlphaScreen JMJD2A-Tudor / H3K4me3 peptide binding; Potency, µM (highest dose often 114 µM), most hits filed as inhibitors; hit rate 4.4% among 390,000; AID 504339; note: nearly all actives have a fitted effect of over 50% in size
Sfp inh – blocks B. subtilis Sfp PPTase activity; AID 1490; Potency, µM, hits mostly inhibitors; Biochemical Sfp PPTase activity, qHTS; hit rate 3.5% among 310,000; Q9F4F7;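 note: the enzyme is Sfp with the accession as filed and its product quenches rhodamine fluorescence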
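Compounds were incubated with enzyme (final 15 nM) for 15 min at room temperature before substrate addition started the reaction. Fluorescence at 525 nm excitation, 598 nm emission was recorded immediately and after 30 minutes.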
G9a block – blocks human histone lysine methyltransferase G9a; Q96KQ7; G9a H3K9 monomethylation, AlphaScreen, 2 h; Potency, µM (highest dose often 102 µM), actives largely listed as inhibitors; hit rate 8.8% among 350,000; AID 504332; note: nearly all actives have a fitted effect of over 75% in size
Target sequence (Q96KQ7 913-1193 limits assumed): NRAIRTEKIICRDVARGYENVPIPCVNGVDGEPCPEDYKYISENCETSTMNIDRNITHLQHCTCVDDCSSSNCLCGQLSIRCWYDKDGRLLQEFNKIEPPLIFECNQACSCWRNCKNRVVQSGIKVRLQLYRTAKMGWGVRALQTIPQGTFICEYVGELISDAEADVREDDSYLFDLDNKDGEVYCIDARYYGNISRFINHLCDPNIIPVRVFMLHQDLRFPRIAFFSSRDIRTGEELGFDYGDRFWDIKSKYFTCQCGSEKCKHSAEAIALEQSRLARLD
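Methyltransferase reactions run at room temperature for 2 h (20 nM enzyme, 500 nM biotin-H3K9 peptide, 20 uM SAM) after a 15 min compound preincubation; product detected by AlphaScreen beads and anti-H3K9me1 antibody.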
BAZ2B block – blocks human BAZ2B. AlphaScreen BAZ2B-H3K14Ac peptide displacement. hit rate 4.4% among 360,000. Potency, µM (highest dose often 114 µM), usual class: inhibitors. AID 504333; note: nearly all actives have a fitted effect of over 60% in size
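Inhibition is scored as reduced AlphaScreen emission. The BAZ2B/b-H3(5-23)K14Ac complex (50 nM each) in PBS pH 7.4, 0.01% Tween-20 meets compound (up to 110 uM) for 30 min at RT before bead addition.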
HP1b binding inh – blocks HP1-beta chromodomain binding to methylated histone tails; AlphaScreen HP1-beta / biotin-H3K9me3 peptide binding; P83916; AID 540317; Potency, µM (top dose mostly 114 µM), most hits filed as inhibitors; hit rate 0.56% among 390,000; note: nearly all actives have a fitted effect of over 70% in size
Target sequence (P83916 whole entry, looked up): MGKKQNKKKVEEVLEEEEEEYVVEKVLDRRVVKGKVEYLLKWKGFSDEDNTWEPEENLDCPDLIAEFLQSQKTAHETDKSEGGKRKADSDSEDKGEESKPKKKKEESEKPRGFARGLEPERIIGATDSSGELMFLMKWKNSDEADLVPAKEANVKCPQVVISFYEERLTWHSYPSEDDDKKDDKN
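AlphaScreen: HP1-beta (50 nM) preformed 30 min with biotin-H3(1-18)K9me3 peptide (50 nM) in PBS pH 7.4, 0.01% Tween-20. Compound added for 30 min at RT, then streptavidin donor/nickel chelate acceptor beads (10 ug/mL) for 30 min.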
12-LOX inh – inhibitors of human 12S-lipoxygenase ALOX12; P18054; purified 12hLO, xylenol orange hydroperoxide absorbance; Potency, µM (series often up to 108 µM), hits mostly inhibitors; hit rate 1.1% among 580,000
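Purified human 12hLO at 150 nM in 25 mM Hepes, 0.01% Triton X-100, pH 7.0, preincubated 15 min at room temperature with compound. Reaction started with 40 uM arachidonic acid, 30 min at room temperature. Hydroperoxide measured by Fe-xylenol orange, 573/405 nm absorbance ratio.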
Hits are given with their value; 0 = inactive; ? = inconclusive; - = no result given; ! = not confirmed by another sample; [ ] = another dose, or the depositor's remark. Calls come from the whole dose curve; as a rule, active = well fitted curve in the direction sought with a large enough effect; inconclusive = small, poorly fitted or top-dose-only effect, or another doubt; inactive = no such curve, though single readings can be large; an effect the other way counts as inactive or inconclusive.

SMILES	JMJD2A Tudor	Sfp inh	G9a block	BAZ2B block	HP1b binding inh	12-LOX inh
CCc1ccc(CN(Cc2cccnc2)C(=O)/C=C/c2ccc(OC)cc2)cc1	0	?	50.1µM	0	0	?
COc1cccc(N2CCN(C(=O)c3ccc4c(c3)C(O)CCCCCN4C)CC2)c1 (stereo unspecified)	-	-	-	-	-	0
COc1ccc(/C=N/c2nc3ccccc3n2CCN2CCCCC2)cc1OC	0	0	0	0	0	0
Cc1ccccc1NC(=O)Cn1c(O)c(N=NC(=O)c2ccccc2O)c2ccccc21	0	0	?	63.1µM	0	0
O=C(Oc1nsnc1N1CCOCC1)c1ccccc1	0	0	35µM	0	0	0
COc1ccc(N2CCN(CC(=O)Nc3ccccc3SC)CC2)cc1	?	0	0[12.7 µM]	50.1µM	?	0
CN1CCN(c2nc3ccccc3nc2C(C#N)S(=O)(=O)c2ccccc2)CC1 (stereo unspecified)	0	0	-	0	0	0
O=C(NC1CCCCC1)C(c1ccncc1)n1c(=O)c(-c2ccccc2)nc2ccccc21 (stereo unspecified)	-	-	-	-	-	0
CCOC(=O)c1ccc(-n2c(CN3CCC(C(N)=O)CC3)nc3ccc([N+](=O)[O-])cc3c2=O)cc1	0	22.4µM	?	-	0	0
Cc1n[nH]c(=S)n(/N=C/c2ccccn2)c1=O	2.8µM	50µM	?	?	0	?
CC(=O)c1sc2nc(CSc3nnnn3-c3ccccc3)[nH]c(=O)c2c1C	0	?	56.2µM	?	0	0
COC(=O)CN(Cc1ccco1)S(=O)(=O)c1ccccc1	0	56µM	0	0	0	?
O=C(Nc1ccc(N2CCOCC2)cc1)c1cccc(Nc2ccnc(-c3cccc(F)c3)n2)c1	-	-	-	-	-	0
Oc1sc(C=Nc2ccccc2)c2ccccc12	0	44.7µM	0	0	0	?
CCC(=O)Nc1ccc2c(c1)nc(CCNC(=O)c1ccc(C)c(F)c1)n2C	-	-	-	-	-	0
Cc1ccccc1-n1c(-c2ccoc2C)n[nH]c1=S	7.94µM	0	2.24µM	0	0	?
COc1ccccc1C(=O)NC(CCSC)C(=O)NCCCSc1ccccc1 (stereo unspecified)	0	-	56µM	?	0	?
Cc1c(Cl)cc(C(=O)N2CCC[C@H]2C(=O)N2CCOCC2)cc1Cl	-	-	-	-	-	0
CN(CC(=O)Nc1ccccc1C(F)(F)F)C(=O)Cc1ccc2ccccc2c1	-	-	-	-	-	0
COC1C(=O)N(c2cccc(F)c2)C12CCN(S(=O)(=O)c1ccccc1C)CC2 (stereo unspecified)	-	-	-	-	-	0
COCCN(C(=O)c1ccc(-c2ccc([N+](=O)[O-])cc2)o1)c1c(N)n(CC(C)C)c(=O)[nH]c1=O	0	-	44.7µM	0	0	0
CS(=O)(=O)N1Cc2ccccc2CC2(CCN(Cc3ccccc3)C2)C1 (stereo unspecified)	-	-	-	-	-	0[6.33 µM]
O=C(CNCc1ccco1)Nc1ccc(N2CCCCCC2)cc1	20µM	0	8.9µM	28µM	40µM	?
Cn1c(SCC(=O)Nc2ccccc2C#N)nc2cc(-c3ccccc3)sc2c1=O	-	-	-	-	-	0
CN(Cc1ccccc1)C(=O)c1cc(-c2ccccn2)nc2ccccc12	-	-	-	-	-	0
SMILES	JMJD2A Tudor	Sfp inh	G9a block	BAZ2B block	HP1b binding inh	12-LOX inh
Cc1ccc(Cc2c(-c3ccc(Br)cc3)nc3ccc(Cl)cn23)cc1	-	-	-	-	-	35.5µM
Cc1ccc(CNC(=O)C2CCN(S(=O)(=O)c3cccs3)CC2)o1	0	17.8µM	8.91µM	0	0	0
O=C(O)Cc1ccc(C(=O)c2ccccc2)s1	0	0	18µM	0	0	?
Cc1ccccc1OCCNCC(C)O (stereo unspecified)	2.8µM	0	14µM	56µM	?	?
CN(CCOc1ccccc1)Cc1cc(=O)oc2cc(O)ccc12	-	-	-	-	-	0
CCCCOC(=O)C(C)Oc1ccc2c(=O)c(Oc3ccc(C(C)(C)C)cc3)coc2c1 (stereo unspecified)	-	-	-	-	-	0
COC(=O)c1ccc(NC(=S)N2CCC(C(N)=O)CC2)cc1	0	31.6µM	?	0	0	0
CCN1C(=O)C(Cc2cc(OC)ccc2OC)c2ccccc21 (stereo unspecified)	-	-	-	-	-	0
CCCc1nc(C#N)c(NCCc2ccc(OC)c(OC)c2)o1	-	-	-	-	-	0
O=C(O)/C=C/C(=O)Nc1ccc(O)cc1	?	0	-	0	?	0
Cc1cc(C)cc(NC(=O)CSc2nnc(CNC(=O)c3ccco3)o2)c1	0	0	0	0	0	0
O=C(Nc1ccc(S(=O)(=O)Nc2cnc3ccccc3n2)cc1)c1ccc(Br)cc1	-	-	-	-	-	0
CC(Sc1ccsc1[N+](=O)[O-])C(=O)NCc1ccco1 (stereo unspecified)	0	50.1µM	?	0	0	?
O=S(=O)(NCCN1CCOCC1)c1ccc(Cl)c(Cl)c1	0	0	?	0	0	0
CC(C)c1ccc2c(c1)CCC1C(C)(CN)CCCC21C (stereo unspecified)	0	11µM	0	0	0	?

High-throughput results deposited in PubChem by National Center for Advancing Translational Sciences (NCATS).
